Experimental findings from PubChem BioAssay AID720707 (National Center for Advancing Translational Sciences (NCATS), 2013) are described below.

SMILES strings stand for the structures. In all, about 360,000 compounds went through this assay and about 270 (0.075%) were called active. The full list was thinned out, with actives kept by preference. Unmarked numbers belong to inactive results. The call rests on the fitted dose curve; in most records, active means well fitted activation curve with a large enough effect; inconclusive means small, poorly fitted or top-dose-only effect; inactive means no such curve, though single readings can be large or run the other way.
Potency means the concentration at half of the fitted maximal effect.

Rap guanine nucleotide exchange factor 3 (Homo sapiens), sequence (O95398 whole entry, looked up): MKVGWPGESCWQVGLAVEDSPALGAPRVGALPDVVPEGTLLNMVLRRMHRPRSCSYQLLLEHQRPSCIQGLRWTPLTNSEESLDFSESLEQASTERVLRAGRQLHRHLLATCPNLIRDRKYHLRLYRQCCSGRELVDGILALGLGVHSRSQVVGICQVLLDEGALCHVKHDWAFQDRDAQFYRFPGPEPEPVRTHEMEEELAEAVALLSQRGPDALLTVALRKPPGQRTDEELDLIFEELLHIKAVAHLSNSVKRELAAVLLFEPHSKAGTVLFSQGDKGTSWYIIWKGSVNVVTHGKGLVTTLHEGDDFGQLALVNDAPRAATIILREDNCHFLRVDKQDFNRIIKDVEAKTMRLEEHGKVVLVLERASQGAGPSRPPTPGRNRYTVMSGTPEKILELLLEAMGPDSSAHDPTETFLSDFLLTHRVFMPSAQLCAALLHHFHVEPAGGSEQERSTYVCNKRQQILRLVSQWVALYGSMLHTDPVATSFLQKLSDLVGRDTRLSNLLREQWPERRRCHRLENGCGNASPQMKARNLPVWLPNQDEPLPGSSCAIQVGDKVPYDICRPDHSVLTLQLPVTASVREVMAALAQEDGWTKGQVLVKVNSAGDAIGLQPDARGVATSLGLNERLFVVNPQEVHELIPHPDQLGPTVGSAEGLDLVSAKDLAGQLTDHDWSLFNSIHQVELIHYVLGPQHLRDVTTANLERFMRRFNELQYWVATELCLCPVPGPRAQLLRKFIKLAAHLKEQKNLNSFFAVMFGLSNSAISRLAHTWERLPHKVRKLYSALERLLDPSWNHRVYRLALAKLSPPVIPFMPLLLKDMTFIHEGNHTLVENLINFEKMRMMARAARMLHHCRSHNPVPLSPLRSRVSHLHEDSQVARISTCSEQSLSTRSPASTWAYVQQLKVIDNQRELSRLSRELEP

In this test the target is Rap guanine nucleotide exchange factor 3 (Homo sapiens) (UniProt O95398). The experiment in a line: qHTS for Agonist of cAMP-regulated guanine nucleotide exchange factor 3 (EPAC1): primary screen. Further: nearly all actives have a fitted effect of over 60% in size. To be noted: biochemical assay; series mostly up to 154 µM; activation: at the top concentration. The text has this:
In multi-cellular eukaryotic organisms, the effects of cAMP are transduced by two ubiquitously-expressed intracellular cAMP receptors, the classic protein kinase A/cAMP-dependent protein kinase (PKA/cAPK) and the more recently discovered exchange protein directly activated by cAMP/cAMP-regulated guanine nucleotide exchange factor (EPAC/cAMP-GEF). Both PKA and EPAC are ubiquitously expressed in all tissues, and an increase in intracellular cAMP levels will lead to the activation of both PKA and EPAC. Therefore, careful dissections of the individual role and relative contribution of EPAC and PKA within the overall cAMP signaling in various model systems are critical for further elucidating the mechanism of cAMP signaling. To date no EPAC-specific antagonists and agonist, as well as isoform-specific agonists have been reported, and developing EPAC-specific pharmacological probes to determine the physiological functions that EPAC play in the overall cAMP-mediated signaling remains a major challenge within the research field. Furthermore, identified regulators of EPAC may lead to new mechanism-based therapeutic strategies specifically targeting the EPAC / cAMP-signaling components as EPAC has been implicated to play important roles in major human pathological conditions such as diabetes, heart disease, and cancer.
This qHTS will be used to screen the Molecular Libraries Small Molecule Repository (MLSMR) as a concentration-titration series using the NCGC unique quantitative screening (qHTS) platform to find activators for EPAC1. In addition, this assay will also be used as a counterscreen for the EPAC2 qHTS. This fluorescent based assay is developed and validated for EPAC1 that measures exchange using EPAC effector Rap1 complex with BODIPY-GDP, a GDP analog with a tethered fluorophores. Activators are identified by monitoring the change in fluorescence signal as the exchanged free BODIPY-GDP has a reduced fluorescence compared to Rap1-bound BODIPY-GDP. Increase in signal (activation) is the desired outcome for the EPAC1 agonist while no activity in this assay is desired for the EPAC2 agonist counterscreen.
[1] de Rooij, J., Zwartkruis, F. J., Verheijen, M. H., Cool, R. H., Nijman, S. M., Wittinghofer, A., and Bos, J.L. (1998) Nature 396, 474-477
NIH Chemical Genomics Center [NCGC]
NIH Molecular Libraries Probe Centers Network [MLPCN]
Assay Submitter (PI): Xiaodong Cheng, The University of Texas Medical Branch
Briefly, three uL of reagents (100 nM EPAC1, 250 nM RAP1B-BODIPY-GDP, 50 uM GDP) were dispensed into a 1536-well Greiner black solid-bottom medium binding assay plate. Controls and test compounds (23 nL) were transferred to the plate via a Kalypsys pin tool equipped with a 1536-pin array. The plates were centrifuged at 1,000 rpm for 15 seconds followed by 5 minute incubation at room temperature. The assay plates were read at 5 minute intervals for 30 minutes in the ViewLux plate reader using 480nm excitation and 540nm emission filters. The results were normalized to the agonist positive control of 6.5 mM cAMP.
`CN(CC(=O)Nc1ccccc1[N+](=O)[O-])Cc1ccc(Br)cc1`: the “activation” value was -0.157%.
Still for that read-out and setting: for `Cc1ccc(S(=O)(=O)N(C)C)cc1NC(=O)C1Cc2ccccc2CN1C(=O)c1ccco1` (centres undefined) the value was -3.3%.
As to `NC(=O)C1CCN(C(=O)c2ccc(-c3ccccc3)cc2)CC1`, the “activation” value was -6.39%.
Same read-out and setting: for `CC(=O)c1c(C)[nH]c(C(=O)OCC(=O)Nc2sc3c(c2C#N)CCCC3)c1C` the value was 9.31%; for `COC(=O)/C=C(\Oc1ccccc1)C1(O)CCCCC1`, -5.2%.
Take `CCOc1ccc(-c2n[nH]c(=S)n2/N=C/c2cc3c(cc2[N+](=O)[O-])OCO3)cc1`: the “activation” value was 13.8%.
As to `CC1CCN(c2ccc3c(c2)S(=O)(=O)c2cc(C(=O)O)ccc2C3=O)CC1`, the “activation” value was -0.73%.
With `CCCC(=O)OCC(=O)Nc1cc(Cl)ccc1[N+](=O)[O-]`, the “activation” value was 2.31%.
As to `CC(=O)N[C@H]1[C@H]([C@H](O)[C@H](O)CO)OC(C(=O)O)=C[C@@H]1O`, the “activation” value is -3.76%.
For `Cn1c(=O)[nH]c(=O)c2c1[nH]c(=S)n2Cc1ccccc1`, the “activation” value is -0.212%.
Same read-out and setting: for `CC(=O)c1ccc(N2CCN(S(=O)(=O)c3c(C)[nH]c(=O)[nH]c3=O)CC2)cc1` the value was 1.54%.
Consider `COC(=O)CN(c1cccc(C(C)=O)c1)S(C)(=O)=O`, for which the “activation” value was 2.68%.
Take `O=C(Nc1ccccc1Cl)NC1(C(=O)N2CCOCC2)CCCCC1`: the “activation” value was 12.8%.
Same read-out and setting: for `Cc1n[nH]c(=O)c2c1nnn2Cc1ccc(F)cc1` the value was 9.7%; for `CCN(CC(=O)Nc1c(F)cccc1F)C(=O)Cc1cccs1`, 9.59%.
On the same count and under the same terms, the figure for `C=CCNC(=O)COC(=O)CNC(=O)c1cc(Cl)cc([N+](=O)[O-])c1` is 7.93%.
On the same count and under the same terms, the figure for `CN(CC(O)COc1ccc(S(=O)(=O)N2CCOCC2)cc1Cl)C1CCCCC1` (centres undefined) is 7.39%; for `Cc1noc(C)c1CSCC(=O)Nc1ccc(Br)cc1Cl` it is 0.706%.
In the case of `CC1(C)CC(=O)c2c(n(S(=O)(=O)c3ccccc3)c3ccc(NS(=O)(=O)c4ccccc4)cc23)C1`, the “activation” value is 2.81%.
On the same count and under the same terms, for `O=C(CSc1nnc(-c2ccncc2)o1)NCc1ccc(Cl)cc1` the value was 13.5%; for `CCOc1ccc(NS(=O)(=O)c2ccc(Cl)c(C(=O)N(C)Cc3cccnc3)c2)cc1`, -9.4%.
Still for that read-out and setting: the figure for `CCOC(=O)c1cnn2c(SC)ncnc12` is 8.61%.
The same measure, in the same setting: the figure for `O=S(=O)(c1cccc(-c2nnc(SC(F)F)n2-c2ccccc2)c1)N1CCCCC1` is -1.95%; for `Cc1sc2ncn(CC(=O)NCCCC(=O)N(C)Cc3ccccc3)c(=O)c2c1C` it is -8.88%; for `CC[C@H](C)C(=O)N[C@H]1CCCN1C(=O)/C=C/c1ccccc1` it is 4.71%.
Regarding `CC(C)COC(=O)c1ccc(NC(=O)C2C3C=CC(C3)C2C(=O)O)cc1` (centres undefined), the “activation” value is 14.5%.
Still for that read-out and setting: for `COc1cc(Cl)c(C)cc1NC(=O)CSc1nnc(CN2CCCC2)o1` the value was -0.0539%; for `CCCCNC(=O)N1CCCC(N(C)CCc2ccc(OC)c(OC)c2)C1` (centres undefined), -9.76%; for `COCCN1C(=O)c2oc3c(C)cc(C)cc3c(=O)c2C1c1cccc(O)c1` (centres undefined), 20.3%.
On the same count and under the same terms, for `NC(=O)C1=C[C@H](c2csc3ccccc23)C[C@H](OCc2ccc(CO)cc2)O1` the value was 3.72%; for `COCC1CCCCN1C(=O)c1cc(COc2ccc(C)c(C)c2)on1` (centres undefined), -12.2%.
For the compound `COc1cncc(-c2cnc3sc(NCCc4ccccn4)nn23)c1`, the “activation” value was 2.99%.
Consider `CCOc1cc(/C=C2/N=C(c3ccc(C(C)(C)C)cc3)OC2=O)cc(Cl)c1OS(C)(=O)=O`, for which the “activation” value is 4.21%.
For `O=C(c1cnn2ccccc12)N1CCc2ccccc21`, the “activation” value was -2.29%.
For `OCCN1CCOCCOCCN(CCO)CCN(CCO)CC1`, the “activation” value is 1.4%.
The same measure, in the same setting: for `Cc1ccc(NC(=O)CCC(=O)N2CCC(c3ccccc3)=N2)cc1S(=O)(=O)N1CCCCC1` the value was 2.62%.
On the same count and under the same terms, the figure for `Cc1ccc(NS(=O)(=O)c2cn(C)c(=O)n(C)c2=O)c(C)c1` is -4.61%.
Still for that read-out and setting: for `Cc1cccc(OCC(O)Cn2c(N3CCCCC3)nc3c2c(=O)[nH]c(=O)n3C)c1` (centres undefined) the value was -3.51%; for `CCOC(=O)c1ccccc1NC(=O)COC(=O)CCC(=O)N1CCOCC1`, 3.89%.
Turning to `O=C(NCc1ccco1)c1ccc(CS(=O)(=O)Cc2ccc(F)cc2)o1`, the “activation” value was 3.97%.
Turning to `O=C(COc1ccccc1)N1CCN=C1SCc1cccc(F)c1`, the “activation” value was -1.1%.
On to `CCOc1ccccc1C(=O)NC1CC2CCCC(C1)N2Cc1ccccc1` (centres undefined), for which the “activation” value was -8.13%.
Still for that read-out and setting: the figure for `CCOC(=O)c1cc(-c2ccc(F)cc2)n(CC(=O)NCc2ccccn2)c1C` is -10.1%.
The same measure, in the same setting: the figure for `Cc1ccc(CN2CCN(c3ccccc3Cl)CC2)o1` is 3.65%.
Same read-out and setting: for `CC(=O)Nc1ccc(S(=O)(=O)NNC(=O)CCc2ccccc2)cc1` the value was -0.565%; for `CS(=O)(=O)N1CCc2cc(C(=O)Nc3ccccc3Br)ccc21`, 4.31%; for `CCOc1ccc(S(=O)(=O)N/N=C(\C)c2ccc(Cl)c(Cl)c2Cl)cc1`, -2.38%.
For the compound `Cn1c(NC(=O)c2ccco2)c(-c2ccccc2Cl)c(=O)c2ccccc21`, the “activation” value is -0.86%.
`Cc1cc(OCC(=O)N(C)c2c(N)n(Cc3ccccc3)c(=O)[nH]c2=O)c(C(C)C)cc1Cl`: the “activation” value is -0.55%.
With `Cc1ccc(CNC(=O)c2cccc3c2C(=O)c2ccc(N4CCC(C)CC4)cc2S3(=O)=O)cc1`, the Potency is 89.1 µM (active).
With `COc1ccc(N2CCN(C(=O)CN3C(=O)COc4ccccc43)CC2)cc1`, the “activation” value was 6.42%.
Same read-out and setting: the figure for `CC(C)N1CCC(=NNc2ccc([N+](=O)[O-])cc2S(=O)(=O)N2CCOCC2)CC1` is 4.79%.
For the compound `Cc1ccccc1-n1cc(CNC(=O)C2CCC(=O)N(C3CC3)C2)cn1` (centres undefined), the “activation” value is 3.43%.
Consider `COc1ccccc1N1CCN(S(=O)(=O)CCNC(=O)c2ccc(OC(C)C)cc2)CC1`, for which the “activation” value was 9.05%.
